This is part of a sample that, as a whole, favours compounds with a hit. Of some 83,000 tested, about 20% had one in any assay.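 Values shown are percent growth following 48 h exposure of cells in 96-well plates to a single concentration of compound; below 10 was considered active.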 Values without a mark were called inactive. Activity calls are given as the source filed them.
Assays:
Assay in all cases: NCI-60 one-dose screen, 48 h (100 = growth as untreated, 0 = no growth, -100 = all killed)
Settings in all cases: 10 µM unless noted
[1] = tested on: NCI-H23 lung
[2] = tested on: NCI-H226 lung
[3] = tested on: NCI-H322M lung
[4] = tested on: HOP-62 NSCLC
[5] = tested on: NCI-H460 lung
[6] = tested on: HOP-92 NSCLC
[7] = tested on: NCI-H522 lung
[8] = tested on: A549/ATCC NSCLC
[9] = tested on: 786-0 renal
[10] = tested on: COLO 205 colon
[11] = tested on: DU-145 prostate
[12] = tested on: K-562 leukemia
[13] = tested on: MDA-MB-231 breast
[14] = tested on: RXF 393 renal
[15] = tested on: SF-268 CNS
[16] = tested on: SF-295 CNS
[17] = tested on: SF-539 CNS
[18] = tested on: UACC-257 melanoma
[19] = tested on: M14 melanoma

SMILES: Fc1ccc2[nH]cc(-c3nc(-c4c[nH]c5ncccc45)cs3)c2c1
- growth [1]: 43.7%
- growth [2]: 47.4%
- growth [3]: 74.6%
- growth [4]: 47.6%
- growth [5]: 9.85% (active)
- growth [6]: 24.3%
- growth [7]: -7.49% (active)
- growth [8]: 31.1%
- growth [9]: 41.5%
- growth [10]: 45.1%
- growth [11]: 30.5%
- growth [12]: 16.9%
- growth [13]: 44.4%
- growth [14]: 55%
- growth [15]: 48.9%
- growth [16]: 17.8%
- growth [17]: 27.3%
- growth [18]: 53.8%
- growth [19]: 46.1%

SMILES: CC(=O)O[C@H]1CC[C@@]2(C)[C@@H](CC[C@@H]3[C@@H]2CC(=O)[C@@]2(C)[C@H]3C[C@@H](C3CCCC3=O)[C@@H]2C(C)=O)C1 (some centres not stated)
- growth [1]: 107%
- growth [2]: 112%
- growth [3]: 106%
- growth [4]: 100%
- growth [5]: 111%
- growth [6]: 93.1%
- growth [7]: 82.5%
- growth [8]: 101%
- growth [9]: 105%
- growth [10]: 116%
- growth [11]: 117%
- growth [12]: 105%
- growth [13]: 98.8%
- growth [14]: 132%
- growth [15]: 112%
- growth [16]: 112%
- growth [17]: 105%
- growth [18]: 109%
- growth [19]: 97.8%

SMILES: Brc1ccc2[nH]cc(-c3nc(-c4c[nH]c5ncccc45)cs3)c2c1
- growth [1]: 47%
- growth [2]: 62.4%
- growth [3]: 42%
- growth [4]: 56.6%
- growth [5]: 15.7%
- growth [6]: 47.9%
- growth [7]: 25%
- growth [8]: 22.9%
- growth [9]: 10.4%
- growth [10]: 18.5%
- growth [11]: 39.8%
- growth [12]: 4.74% (active)
- growth [13]: 24.9%
- growth [14]: 21.8%
- growth [15]: 59%
- growth [16]: 5.5% (active)
- growth [17]: 50.9%
- growth [18]: -6.38% (active)
- growth [19]: 8.64% (active)

SMILES: O=C(N/N=C\c1c(O)ccc2ccccc12)C1CC1
- growth [1]: 36.4%
- growth [2]: 79.6%
- growth [3]: 33.7%
- growth [4]: 55.8%
- growth [5]: 32.9%
- growth [6]: 43.1%
- growth [7]: 11.6%
- growth [8]: 58.4%
- growth [9]: 49.6%
- growth [10]: 96.3%
- growth [11]: 69.1%
- growth [12]: 34%
- growth [13]: 38.5%
- growth [14]: 50.4%
- growth [15]: 42.3%
- growth [16]: 30%
- growth [17]: 33.2%
- growth [18]: 11.2%
- growth [19]: 39.9%

SMILES: O=[N+]([O-])c1ccc(/C=N\Nc2ccccc2)cc1
- growth [1]: 93.9%
- growth [2]: 87.7%
- growth [3]: 83%
- growth [4]: 95.2%
- growth [5]: 76.7%
- growth [6]: 100%
- growth [7]: 61%
- growth [8]: 57.7%
- growth [9]: 87.2%
- growth [10]: 105%
- growth [11]: 97.1%
- growth [12]: 25.2%
- growth [13]: 68.2%
- growth [14]: 107%
- growth [15]: 73.5%
- growth [16]: 55.3%
- growth [17]: 107%
- growth [18]: 97.2%
- growth [19]: 31.6%

SMILES: CC(=O)Oc1ccccc1C(=O)/C=C/c1cccc([N+](=O)[O-])c1
- growth [1]: 87.9%
- growth [2]: 94.2%
- growth [3]: 99.2%
- growth [4]: 99.2%
- growth [5]: 82.5%
- growth [6]: 69.8%
- growth [7]: 55.9%
- growth [8]: 95.6%
- growth [9]: 81.6%
- growth [10]: 86.7%
- growth [11]: 75%
- growth [12]: 28.1%
- growth [13]: 85.2%
- growth [14]: 60.4%
- growth [15]: 62.6%
- growth [16]: 68.7%
- growth [17]: 80.8%
- growth [18]: 103%
- growth [19]: 96.4%

SMILES: Oc1ccccc1/C=N\NC(=S)Nc1ccc(F)cc1
- growth [1]: 30.4%
- growth [2]: 25.7%
- growth [3]: 30.1%
- growth [4]: 36.5%
- growth [5]: 4.08% (active)
- growth [6]: 46.4%
- growth [7]: 21.4%
- growth [8]: 22.1%
- growth [9]: 16.6%
- growth [10]: 50.3%
- growth [11]: 30.4%
- growth [12]: 14.9%
- growth [13]: 49%
- growth [14]: 20.1%
- growth [15]: 27.8%
- growth [16]: 11.6%
- growth [17]: 23.9%
- growth [18]: 15.4%
- growth [19]: -30.4% (active)

SMILES: COc1ccc(/C=C/C(=O)c2ccc([N+](=O)[O-])cc2)cc1
- growth [1]: 104%
- growth [2]: 102%
- growth [3]: 102%
- growth [4]: 104%
- growth [5]: 110%
- growth [6]: 87.7%
- growth [7]: 83.7%
- growth [8]: 100%
- growth [9]: 94.7%
- growth [10]: 114%
- growth [11]: 109%
- growth [12]: 101%
- growth [13]: 94.5%
- growth [14]: 110%
- growth [15]: 106%
- growth [16]: 114%
- growth [17]: 104%
- growth [18]: 110%
- growth [19]: 106%

Source: PubChem BioAssay (NCI)
